Experimental data from PubChem BioAssay AID463173 (ICCB-Longwood Screening Facility, Harvard Medical School, 2010).
About 4,300 (8.3%) of roughly 52,000 compounds were called active. Rule as the data show it: active = survival mostly below about 52% (no sharp cut-off); inactive = mostly above about 56%. For the sample, actives were picked, then their nearest neighbours and some compounds at random.

Tested on: DeltatarO mutant
Assay: growth inhibition of S. aureus wild type versus tarO mutant, primary screen, teichoic acid synthesis inhibitors, RN4220, OD600 (AID 463173)
Conditions: OD600, 18 h, stronger effect = lower value, screened at 18.75 µg/mL (by protocol)

Compound | survival
Cn1ccnc1SCC(=O)Nc1cc(Cl)ccc1Cl | 68% (inactive)
CCN(C(=O)c1ccc(C(=O)N(CC)c2ccccc2C)cc1)c1ccccc1C | 68% (inactive)
COc1ccc(NC(=O)c2cn(CC(C)C)c(=O)c3cc(OC)c(OC)cc23)cc1Cl | 50% (inactive)
CCOc1ccc(Cn2c(=O)sc3ccccc32)cc1 | 85% (inactive)
CCOC(=O)Cn1c(=O)c2c(nc(N3CCOCC3)n2Cc2ccccc2)n(C)c1=O | 43% (active)
Cc1cc2ncn(CCC(=O)NC(C)(C)C)c2cc1C | 95% (inactive)
CCn1cc2nc(SCc3ccccc3Cl)n(CCc3ccccc3)c(=O)c2n1 | 74% (inactive)
O=C(c1ccc2c(c1)N(Cc1ccc(F)cc1)C(=O)c1ccccc1S2(=O)=O)N1CCC(Cc2ccccc2)CC1 | 72% (inactive)
O=C(c1ccccc1)C(Nc1ccccn1)c1ccccc1 (stereo unspecified) | 99% (inactive)
CCN1CCc2nc3sc(C(=O)Nc4ccccc4OC(F)(F)F)c(N)c3cc2C1 | 44% (active)
CCCn1cc(S(=O)(=O)c2cccc(Cl)c2)c(=O)c2cc(F)c(N3CCN(CC)CC3)cc21 | 115% (inactive)
O=c1c2ccc(N3CCOCC3)c3cccc(c32)c2nc3ccccc3n12 | 90% (inactive)
COC(=O)c1c(NC(=O)c2nc(SCc3ccc(C)cc3)ncc2Cl)sc2c1CCCC2 | 46% (active)
O=C(Cn1c(C(=O)N(Cc2ccco2)CC2CCCO2)cc2sccc21)c1ccccc1 (stereo unspecified) | 68% (active)
COc1ccc(CCCN=C(N)N)cc1Cl | 105% (inactive)
COc1ccccc1CNC(=O)CC(c1ccc(OC)c(OC)c1)N1Cc2ccccc2C1=O (stereo unspecified) | 83% (inactive)
CC(=O)Nc1ccc(NC(=O)CN(C)S(=O)(=O)c2ccc3c(c2)CCCC(=O)N3)cc1 | 84% (inactive)
Fc1ccc(-c2cn3cc(Cc4ccccc4Cl)sc3n2)cc1 | 42% (active)
CCOc1ccc(/C=C/C(=O)Nc2sc3c(c2C(=O)OC)C(C(=O)OC)CC3)cc1 (stereo unspecified) | 56% (inactive)
Cc1ccc(NC(=O)CN(CCc2ccccc2)S(=O)(=O)c2ccccc2)c(C)c1 | 38% (active)
CCOc1ccc(CN2CCN(S(=O)(=O)c3ccc(Cl)cc3)CC2)cc1 | 27% (active)
Cc1ccc(S(=O)(=O)N(CC(O)Cn2c3ccccc3c3ccccc32)c2cccc(C(=O)N(C)C)c2)cc1 (stereo unspecified) | 54% (inactive)
O=C(Nc1ccc2c(c1)N(C1CCCC1)C(=O)c1ccccc1S2)c1ccc(F)cc1 | 66% (inactive)

Compound | survival
CCC1Oc2ccc(C)cc2N(CC(=O)N(Cc2ccc3c(c2)OCO3)CC2CCCO2)C1=O (stereo unspecified) | 96% (inactive)
CCOC(=O)c1c(NC(=O)CCCOc2ccc(C(C)(C)C)cc2)sc2c1CCCC2 | 14% (active)
Cc1ccc2nc(Nc3ccc(C)c(F)c3)c3nncn3c2c1 | 38% (active)
CC(C)(CC(=O)NCc1ccc(Cl)cc1Cl)CC1=NS(=O)(=O)c2ccccc2N1 | 75% (inactive)
COc1ccc(CNC(=O)Cn2ncc3c([nH]c4ccccc43)c2=O)cc1 | 91% (inactive)
CC1=C(C(=O)NCc2ccccc2Cl)C2(CCCCCC2)OC1=O | 49% (inactive)
COc1ccc(Nc2nc(N)nc(N)c2S(=O)(=O)c2ccccc2)cc1 | 78% (inactive)
CCC1CN(C(=O)N2CCC(C(=O)NCCCc3ccccc3)CC2)c2ccccc2O1 (stereo unspecified) | 69% (inactive)
CCc1ccc(OC(C)C(=O)N2CCC(c3nc4ccccc4o3)CC2)cc1 (stereo unspecified) | 85% (inactive)
CCCC(=O)C1=C(c2cccc(OC)c2)N(C(=O)CCC)n2c(C)nnc2S1 | 85% (inactive)
O=C(c1ccc2c(Cl)c3c(nc2c1)CCCC3)N1CCN(c2cccc(Cl)c2)CC1 | 65% (inactive)
Cc1ccc(S(=O)(=O)c2nc(-c3cccs3)oc2SCC(=O)Nc2cc(C)cc(C)c2)cc1 | 70% (inactive)
CCn1c(C(=O)NCCc2ccc(S(N)(=O)=O)cc2)cc2sc(Cl)cc21 | 71% (inactive)
Cc1oc2c(cc(NS(=O)(=O)c3ccc(C(C)C)cc3)c3ccccc32)c1C(=O)O | 42% (active)
Cc1ccc(NC(=O)CCN2C(=O)c3ccccc3Sc3ncccc32)cc1 | 66% (inactive)
Cc1cc2oc(C(=O)Nc3sc4c(c3C(=O)NCc3ccccc3)CCCC4)cc(=O)c2cc1C | 39% (active)
COc1ccc(C(=O)Nc2nc3c(s2)CCCC3)cc1Cl | 53% (inactive)
Cc1cccc(Cn2c(SCc3ccc(C(=O)NCc4ccccc4)cc3)nc3cccnc32)c1 | 46% (active)
CC(NC(=O)c1ccc2c(c1)N(Cc1ccc(Cl)cc1)C(=O)CS2)c1ccccc1 (stereo unspecified) | 48% (active)
COC(=O)c1c(NC(=O)c2cc3nc(-c4ccc(Br)cc4)cc(C(F)(F)F)n3n2)sc2c1CCCC2 | 70% (inactive)
Cc1cccc(OC(=O)c2cc(-c3ccc(Cl)cc3)on2)c1C | 106% (inactive)
CC(=O)N(Cc1cccnc1)c1nc2c(F)cc(F)cc2s1 | 89% (inactive)
COc1cc(OC)c(OC)cc1CN1CCN(S(=O)(=O)c2ccc(NC(C)=O)cc2)CC1 | 79% (inactive)

Compound | survival
CCCN(C(=O)c1cc2c(s1)-c1ccccc1OC2)c1ccccc1F | -4% (active)
COc1ccc(NC(=O)CSc2nc3c(oc4ccccc43)c(=O)n2-c2ccc(C)c(C)c2)cc1 | 82% (inactive)
CCCCCOC(=O)c1ccc(Nc2nc(C(=O)OCC)nc3ccccc23)cc1 | 60% (inactive)
CCNC(=S)N1CCC(NC(=O)c2ccccc2)CC1 | 110% (inactive)
COc1cc(NC(=O)Cc2noc3ccccc23)cc(OC)c1OC | 57% (inactive)
CCc1cccc(NC(=O)c2cnc(SC)nc2-c2ccccc2)c1 | 84% (inactive)
O=c1c(S(=O)(=O)c2cccc(Cl)c2)cn(Cc2ccccc2)c2cc(N3CCOCC3)c(F)cc12 | 83% (inactive)
Oc1cccc(N=Cc2sc(=S)n(C3CCCCC3)c2O)c1 | 84% (inactive)
COc1cccc(C(=O)Nc2nc3ccc(S(=O)(=O)N4CCCC4)cc3s2)c1 | 79% (inactive)
COC(=O)c1c(NC(=O)c2ccc(Cl)c(Cl)c2)sc2c1CCCC2 | 63% (inactive)
O=C(CSCc1cc(=O)c2cc(F)ccc2[nH]1)Nc1ccccc1Cl | 94% (inactive)
CC(C)(C)OC(=O)N1CCC(c2c(C(=O)N3CCN(c4ncccn4)CC3)cnn2-c2ccc(F)cc2F)CC1 | 6% (active)
Cc1ccc(-n2ncc(C(=O)NCc3ccccn3)c2C2CCN(C(=O)OC(C)(C)C)CC2)c(C)c1 | 63% (inactive)
CN(C)c1ccc(NC(=O)CN2C(=O)c3ccccc3Sc3ccc(C(=O)N4CCCC4)cc32)cc1 | -2% (active)
Cc1ccc2nc(-c3ccc(NC(=O)COc4ccccc4)cc3)sc2c1 | 68% (inactive)
O=C(CNC(=O)c1ccc(Cl)cc1)OCc1cc(=O)n2nc(C3CCCCC3)sc2n1 | 90% (inactive)
COc1ccc(CCNc2ncnc3c2c(-c2ccccc2)cn3-c2ccc(Cl)cc2)cc1OC | 97% (inactive)
Cc1cccc(C(=O)Nc2c3c(nn2-c2ccc(Cl)cc2)CS(=O)(=O)C3)c1 | 74% (inactive)
Cc1ccc(S(=O)(=O)c2nc(-c3ccccc3)oc2SCC(=O)NC2CCCCC2)cc1 | 166% (inactive)
O=C(CC1COc2ccccc2O1)NCCc1ccccc1 (stereo unspecified) | 87% (inactive)
Cc1ccc(NC(=O)c2cccc3c(=O)c4c([nH]c23)CCCC4)c(C)c1 | 69% (inactive)
CN(C)c1ccc(CNC(=O)CN(C)S(=O)(=O)c2ccc3c(c2)c(=O)n(C)c(=O)n3C)cc1 | 97% (inactive)
Cc1ccc(Cl)cc1NC(=O)CSc1nc2ccccc2c2nc(-c3ccccc3)nn12 | 113% (inactive)

Compound | survival
COc1cccc(C(=O)NCCSc2c(-c3ccc(F)cc3)[nH]c3ccccc23)c1OC | 52% (inactive)
Cc1cc(OCC(=O)Nc2cc(-c3nc4ccccc4[nH]3)ccc2C)ccc1Cl | 96% (inactive)
Cc1ccn2c(Nc3ccc(F)cc3)c(-c3ccccn3)nc2c1 | 105% (inactive)
CCN(CC)c1nc(-c2ccccc2)nc2ccccc12 | 86% (inactive)
CC1CCC(=O)C(C2(O)C(=O)Nc3ccccc32)C1 (stereo unspecified) | 93% (inactive)
Cc1cccc(OCC(=O)Nc2ccc(Cl)c(-c3nc4ccccc4[nH]3)c2)c1 | 38% (active)
Cc1c(Cl)cccc1NC(=O)Cn1c(CCC(=O)O)ccc1-c1cccs1 | 50% (inactive)
Cc1cc(SCC(=O)Nc2nsc(-c3ccc(C(C)(C)C)cc3)n2)nc2ccccc12 | 13% (active)
COc1ccc(C2CC(c3c(O)n(C4CCCCC4)c(=O)[nH]c3=O)=Nc3ccccc3S2)cc1 (stereo unspecified) | 48% (inactive)
COc1ccc(-c2cc(-c3ccccc3)nc(SCC(=O)CC(=O)OC(C)C)c2C#N)cc1 | 55% (inactive)
Cc1ccc(NC(=O)COc2ccc(-c3nn(C)c(=O)c4ccccc34)cc2)cc1 | 48% (inactive)
Cc1ccnc(NC(c2cccc(O)c2)c2ccc3ccc(C)nc3c2O)c1 (stereo unspecified) | 68% (inactive)
CCOc1ccc(-c2nonc2NC(=O)c2oc3ccc(Cl)cc3c2C)cc1 | 64% (inactive)
CCOC(=O)c1ccc(NC(=O)c2c(NC(C)=O)sc3c2CCC(C)C3)cc1 (stereo unspecified) | 47% (inactive)
CC1CCCCN1CCCNC(=O)c1cc(Sc2cccc(Cl)c2)nc2ccccc12 (stereo unspecified) | 68% (inactive)
Cc1cc(C)cc(OCC(=O)NCCN2CCOCC2)c1 | 67% (inactive)
O=C(CSc1nc(-c2cccs2)nc2cc(=O)[nH]n12)Nc1ccccc1Cl | 76% (inactive)
Cc1cc(N2CCN(C)CC2)nc2ccc(NC(=O)Nc3ccccc3)cc12 | 65% (inactive)
Cc1ccc2c(CNCC(C)c3ccccc3)c(C(=O)O)n(Cc3ccccc3C)c2c1 (stereo unspecified) | 70% (inactive)
CC(=O)N1c2ccccc2C(=O)C1N1CCN(c2ccc(F)cc2)CC1 (stereo unspecified) | 94% (inactive)
O=C(CS(=O)(=O)c1cccc2nsnc12)Nc1ccc(F)cc1F | 102% (inactive)
CC(C)C(=O)Nc1nc2c(s1)CC(C(C)(C)C)CC2 (stereo unspecified) | 92% (inactive)
